Measured values published in PMC7862700, “An all-to-all approach to the identification of sequence-specific readers for epigenetic DNA modifications on cytosine”.

Tests used:
Assay in all cases: DAPPL (digital affinity profiling via proximity ligation, sequencing); 10 mM Tris-HCl pH 7.5, 50 mM NaCl, 1 mM DTT, 4% glycerol, room temperature, 30 min; GST-TFs on glutathione beads, 16-mer random dsDNA library, 0.1% formaldehyde crosslink after washing; high values mean tight binding
Conditions in all cases: protein: recombinant; tags: N-terminal GST; dsDNA, one strand shown
ERF = biological target: T1, ERF (Homo sapiens, UniProt P50548 1-548)
T1 sequence: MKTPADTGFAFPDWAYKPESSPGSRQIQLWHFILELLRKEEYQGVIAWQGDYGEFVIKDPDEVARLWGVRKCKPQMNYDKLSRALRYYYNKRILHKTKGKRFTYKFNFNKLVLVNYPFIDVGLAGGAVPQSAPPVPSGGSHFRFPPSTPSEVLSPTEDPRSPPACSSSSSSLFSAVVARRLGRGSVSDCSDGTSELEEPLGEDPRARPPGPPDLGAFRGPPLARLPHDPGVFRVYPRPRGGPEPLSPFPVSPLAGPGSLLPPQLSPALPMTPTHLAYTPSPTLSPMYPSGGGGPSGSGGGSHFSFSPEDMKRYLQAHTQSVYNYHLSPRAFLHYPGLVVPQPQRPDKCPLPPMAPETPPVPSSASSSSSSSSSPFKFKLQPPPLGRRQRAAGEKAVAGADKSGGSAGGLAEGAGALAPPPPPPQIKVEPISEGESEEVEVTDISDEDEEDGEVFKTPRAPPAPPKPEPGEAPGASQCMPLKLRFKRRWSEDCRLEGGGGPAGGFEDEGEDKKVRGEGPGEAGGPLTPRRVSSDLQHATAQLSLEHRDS
Procedure, shortened: (§1)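 Binding signal is defined as a hexamer's read frequency for one factor over its frequency for the tag-only sample. To obtain reads, GST-fused human transcription factors were expressed in yeast, captured on glutathione beads, barcoded with DNA and pooled with that sample. Pools met 200 nmole of a 16-mer random double-stranded DNA library in Tris/NaCl/DTT/glycerol buffer for 30 min at room temperature before washing, 0.1% formaldehyde crosslinking, proximity ligation (BsaI/T4 ligase, 1 h, 37 °C), PCR and Illumina NextSeq500 sequencing.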

ETV3L = biological target: T2, ETV3L (Homo sapiens, UniProt Q6ZN32 1-361)
T2 sequence: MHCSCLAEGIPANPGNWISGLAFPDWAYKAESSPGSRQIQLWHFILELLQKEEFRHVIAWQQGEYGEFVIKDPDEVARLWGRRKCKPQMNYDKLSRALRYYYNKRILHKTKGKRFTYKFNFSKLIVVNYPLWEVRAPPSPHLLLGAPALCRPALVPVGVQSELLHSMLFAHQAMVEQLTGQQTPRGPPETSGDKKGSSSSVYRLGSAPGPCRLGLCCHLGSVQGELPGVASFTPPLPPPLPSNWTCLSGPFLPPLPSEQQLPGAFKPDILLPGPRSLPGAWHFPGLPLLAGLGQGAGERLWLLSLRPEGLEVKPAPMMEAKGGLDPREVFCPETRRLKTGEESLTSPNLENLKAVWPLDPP
Procedure, shortened: as §1

ETS2 = biological target: T3, ETS2 (Homo sapiens, UniProt P15036 1-469)
T3 sequence: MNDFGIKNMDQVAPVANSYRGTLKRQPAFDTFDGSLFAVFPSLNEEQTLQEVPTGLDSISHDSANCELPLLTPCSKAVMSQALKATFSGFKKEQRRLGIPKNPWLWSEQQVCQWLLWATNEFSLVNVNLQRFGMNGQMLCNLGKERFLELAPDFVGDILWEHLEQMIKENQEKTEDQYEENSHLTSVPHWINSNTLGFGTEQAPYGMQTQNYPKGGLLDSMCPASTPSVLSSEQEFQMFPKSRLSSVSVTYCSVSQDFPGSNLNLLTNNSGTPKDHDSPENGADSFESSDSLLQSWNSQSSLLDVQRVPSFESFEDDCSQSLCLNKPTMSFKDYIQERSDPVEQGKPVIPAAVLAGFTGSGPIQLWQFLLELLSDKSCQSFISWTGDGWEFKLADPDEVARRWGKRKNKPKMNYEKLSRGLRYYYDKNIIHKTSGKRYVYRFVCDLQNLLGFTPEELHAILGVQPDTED
Procedure, shortened: as §1

SPDEF = biological target: T4, SPDEF (Homo sapiens, UniProt O95238 1-335)
T4 sequence: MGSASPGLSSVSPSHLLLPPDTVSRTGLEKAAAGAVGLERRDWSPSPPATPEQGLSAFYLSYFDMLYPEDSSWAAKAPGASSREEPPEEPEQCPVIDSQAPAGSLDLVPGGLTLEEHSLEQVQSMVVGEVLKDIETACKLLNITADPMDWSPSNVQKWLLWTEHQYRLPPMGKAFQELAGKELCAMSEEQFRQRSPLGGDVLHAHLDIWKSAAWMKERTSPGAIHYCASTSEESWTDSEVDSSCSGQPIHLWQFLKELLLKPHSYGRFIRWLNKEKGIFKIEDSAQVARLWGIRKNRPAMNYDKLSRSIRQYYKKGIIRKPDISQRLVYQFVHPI
Procedure, shortened: as §1

ETV7 = biological target: T5, ETV7 (Homo sapiens, UniProt Q9Y603 1-341)
T5 sequence: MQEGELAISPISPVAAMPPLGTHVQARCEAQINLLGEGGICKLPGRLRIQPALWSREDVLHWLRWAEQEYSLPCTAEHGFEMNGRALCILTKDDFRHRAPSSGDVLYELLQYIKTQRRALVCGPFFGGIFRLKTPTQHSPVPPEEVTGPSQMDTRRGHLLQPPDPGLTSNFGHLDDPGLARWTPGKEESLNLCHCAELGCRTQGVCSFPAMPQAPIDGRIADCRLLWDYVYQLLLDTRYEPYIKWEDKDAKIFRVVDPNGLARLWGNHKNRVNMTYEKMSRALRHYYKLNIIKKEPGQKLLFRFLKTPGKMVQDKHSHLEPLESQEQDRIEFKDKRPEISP
Procedure, shortened: as §1

ELF5 = biological target: T6, ELF5 (Homo sapiens, UniProt Q9UKW6-2 1-255)
T6 sequence: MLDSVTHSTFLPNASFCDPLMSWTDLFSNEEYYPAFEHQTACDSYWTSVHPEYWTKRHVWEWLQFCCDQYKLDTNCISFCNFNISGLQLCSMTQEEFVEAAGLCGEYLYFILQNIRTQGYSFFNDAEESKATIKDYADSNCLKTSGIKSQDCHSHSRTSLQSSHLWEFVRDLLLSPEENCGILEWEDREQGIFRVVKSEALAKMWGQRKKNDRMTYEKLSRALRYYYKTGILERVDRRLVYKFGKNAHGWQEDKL
Procedure, shortened: as §1

ETV3 = biological target: T7, ETV3 (Homo sapiens, UniProt P41162-2 1-143)
T7 sequence: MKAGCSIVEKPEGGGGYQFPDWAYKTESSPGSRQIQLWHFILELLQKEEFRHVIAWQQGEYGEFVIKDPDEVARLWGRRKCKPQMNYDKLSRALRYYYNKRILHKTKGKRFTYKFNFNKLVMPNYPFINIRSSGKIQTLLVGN
Procedure, shortened: as §1

ETV6 = ETV6 (Homo sapiens, UniProt P41212 1-452)
Chain of ETV6 (P41212 whole entry): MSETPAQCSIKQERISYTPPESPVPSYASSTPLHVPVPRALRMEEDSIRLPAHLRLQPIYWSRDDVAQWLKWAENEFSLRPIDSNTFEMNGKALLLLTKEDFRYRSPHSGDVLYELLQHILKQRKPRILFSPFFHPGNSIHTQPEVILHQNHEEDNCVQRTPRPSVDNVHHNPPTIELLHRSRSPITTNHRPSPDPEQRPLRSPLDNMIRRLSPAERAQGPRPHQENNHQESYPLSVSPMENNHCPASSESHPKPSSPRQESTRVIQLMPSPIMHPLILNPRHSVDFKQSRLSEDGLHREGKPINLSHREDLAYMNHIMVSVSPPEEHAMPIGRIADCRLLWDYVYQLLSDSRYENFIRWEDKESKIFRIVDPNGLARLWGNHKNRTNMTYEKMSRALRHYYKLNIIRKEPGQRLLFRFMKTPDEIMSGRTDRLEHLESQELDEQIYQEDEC
Procedure, shortened: as §1

Sequence	binding signal (ERF)	binding signal (ETV3L)	binding signal (ETS2)	binding signal (SPDEF)	binding signal (ETV7)	binding signal (ELF5)	binding signal (ETV3)	binding signal (ETV6)
TTTGCG	1.36 fold enrichment (6-mer frequency, TF over GST control)	1.16 fold enrichment (6-mer frequency, TF over GST control)	1.21 fold enrichment (6-mer frequency, TF over GST control)	1.2 fold enrichment (6-mer frequency, TF over GST control)	1.11 fold enrichment (6-mer frequency, TF over GST control)	1.16 fold enrichment (6-mer frequency, TF over GST control)	1.17 fold enrichment (6-mer frequency, TF over GST control)	1.29 fold enrichment (6-mer frequency, TF over GST control)
ACAATC	1.2 fold enrichment (6-mer frequency, TF over GST control)	1.14 fold enrichment (6-mer frequency, TF over GST control)	1.17 fold enrichment (6-mer frequency, TF over GST control)	1.16 fold enrichment (6-mer frequency, TF over GST control)	1.16 fold enrichment (6-mer frequency, TF over GST control)	1.19 fold enrichment (6-mer frequency, TF over GST control)	1.14 fold enrichment (6-mer frequency, TF over GST control)	1.12 fold enrichment (6-mer frequency, TF over GST control)
CTCGAG	1.29 fold enrichment (6-mer frequency, TF over GST control)	1.25 fold enrichment (6-mer frequency, TF over GST control)	1.17 fold enrichment (6-mer frequency, TF over GST control)	1.16 fold enrichment (6-mer frequency, TF over GST control)	1.36 fold enrichment (6-mer frequency, TF over GST control)	1.16 fold enrichment (6-mer frequency, TF over GST control)	1.16 fold enrichment (6-mer frequency, TF over GST control)	1.32 fold enrichment (6-mer frequency, TF over GST control)
TTAAGG	1.16 fold enrichment (6-mer frequency, TF over GST control)	1.09 fold enrichment (6-mer frequency, TF over GST control)	1.1 fold enrichment (6-mer frequency, TF over GST control)	1.28 fold enrichment (6-mer frequency, TF over GST control)	1.12 fold enrichment (6-mer frequency, TF over GST control)	1.26 fold enrichment (6-mer frequency, TF over GST control)	1.16 fold enrichment (6-mer frequency, TF over GST control)	1.06 fold enrichment (6-mer frequency, TF over GST control)
ATAGAT	1.2 fold enrichment (6-mer frequency, TF over GST control)	1.25 fold enrichment (6-mer frequency, TF over GST control)	1.12 fold enrichment (6-mer frequency, TF over GST control)	1.27 fold enrichment (6-mer frequency, TF over GST control)	1.17 fold enrichment (6-mer frequency, TF over GST control)	1.18 fold enrichment (6-mer frequency, TF over GST control)	1.01 fold enrichment (6-mer frequency, TF over GST control)	1.15 fold enrichment (6-mer frequency, TF over GST control)
AAGTAA	1.27 fold enrichment (6-mer frequency, TF over GST control)	1.31 fold enrichment (6-mer frequency, TF over GST control)	1.27 fold enrichment (6-mer frequency, TF over GST control)	1.23 fold enrichment (6-mer frequency, TF over GST control)	1.27 fold enrichment (6-mer frequency, TF over GST control)	1.42 fold enrichment (6-mer frequency, TF over GST control)	1.28 fold enrichment (6-mer frequency, TF over GST control)	1.45 fold enrichment (6-mer frequency, TF over GST control)
GCTTTA	1.25 fold enrichment (6-mer frequency, TF over GST control)	1.15 fold enrichment (6-mer frequency, TF over GST control)	1.2 fold enrichment (6-mer frequency, TF over GST control)	1.06 fold enrichment (6-mer frequency, TF over GST control)	1.19 fold enrichment (6-mer frequency, TF over GST control)	1.08 fold enrichment (6-mer frequency, TF over GST control)	1.13 fold enrichment (6-mer frequency, TF over GST control)	1.1 fold enrichment (6-mer frequency, TF over GST control)
TTCAAC	1.31 fold enrichment (6-mer frequency, TF over GST control)	1.16 fold enrichment (6-mer frequency, TF over GST control)	1.29 fold enrichment (6-mer frequency, TF over GST control)	1.28 fold enrichment (6-mer frequency, TF over GST control)	1.19 fold enrichment (6-mer frequency, TF over GST control)	1.27 fold enrichment (6-mer frequency, TF over GST control)	1.32 fold enrichment (6-mer frequency, TF over GST control)	1.19 fold enrichment (6-mer frequency, TF over GST control)
TTCACG	1.44 fold enrichment (6-mer frequency, TF over GST control)	1.32 fold enrichment (6-mer frequency, TF over GST control)	1.34 fold enrichment (6-mer frequency, TF over GST control)	1.34 fold enrichment (6-mer frequency, TF over GST control)	1.43 fold enrichment (6-mer frequency, TF over GST control)	1.38 fold enrichment (6-mer frequency, TF over GST control)	1.35 fold enrichment (6-mer frequency, TF over GST control)	1.43 fold enrichment (6-mer frequency, TF over GST control)
TTTGCT	1.39 fold enrichment (6-mer frequency, TF over GST control)	1.22 fold enrichment (6-mer frequency, TF over GST control)	1.32 fold enrichment (6-mer frequency, TF over GST control)	1.16 fold enrichment (6-mer frequency, TF over GST control)	1.38 fold enrichment (6-mer frequency, TF over GST control)	1.16 fold enrichment (6-mer frequency, TF over GST control)	1.24 fold enrichment (6-mer frequency, TF over GST control)	1.14 fold enrichment (6-mer frequency, TF over GST control)
CTCATT	1.35 fold enrichment (6-mer frequency, TF over GST control)	1.47 fold enrichment (6-mer frequency, TF over GST control)	1.49 fold enrichment (6-mer frequency, TF over GST control)	1.33 fold enrichment (6-mer frequency, TF over GST control)	1.29 fold enrichment (6-mer frequency, TF over GST control)	1.5 fold enrichment (6-mer frequency, TF over GST control)	1.39 fold enrichment (6-mer frequency, TF over GST control)	1.45 fold enrichment (6-mer frequency, TF over GST control)
CTTCCT	2.9 fold enrichment (6-mer frequency, TF over GST control)	3.08 fold enrichment (6-mer frequency, TF over GST control)	3.37 fold enrichment (6-mer frequency, TF over GST control)	2.74 fold enrichment (6-mer frequency, TF over GST control)	2.76 fold enrichment (6-mer frequency, TF over GST control)	5.89 fold enrichment (6-mer frequency, TF over GST control)	3.61 fold enrichment (6-mer frequency, TF over GST control)	3.81 fold enrichment (6-mer frequency, TF over GST control)
ATCTGG	1.25 fold enrichment (6-mer frequency, TF over GST control)	1.2 fold enrichment (6-mer frequency, TF over GST control)	1.11 fold enrichment (6-mer frequency, TF over GST control)	1.06 fold enrichment (6-mer frequency, TF over GST control)	1.14 fold enrichment (6-mer frequency, TF over GST control)	1.11 fold enrichment (6-mer frequency, TF over GST control)	1.16 fold enrichment (6-mer frequency, TF over GST control)	1.1 fold enrichment (6-mer frequency, TF over GST control)
GCTTGC	1.24 fold enrichment (6-mer frequency, TF over GST control)	1.29 fold enrichment (6-mer frequency, TF over GST control)	1.24 fold enrichment (6-mer frequency, TF over GST control)	1.22 fold enrichment (6-mer frequency, TF over GST control)	1.21 fold enrichment (6-mer frequency, TF over GST control)	1.03 fold enrichment (6-mer frequency, TF over GST control)	1.19 fold enrichment (6-mer frequency, TF over GST control)	1.15 fold enrichment (6-mer frequency, TF over GST control)
CTACAC	1.31 fold enrichment (6-mer frequency, TF over GST control)	1.4 fold enrichment (6-mer frequency, TF over GST control)	1.25 fold enrichment (6-mer frequency, TF over GST control)	1.39 fold enrichment (6-mer frequency, TF over GST control)	1.25 fold enrichment (6-mer frequency, TF over GST control)	1.36 fold enrichment (6-mer frequency, TF over GST control)	1.39 fold enrichment (6-mer frequency, TF over GST control)	1.36 fold enrichment (6-mer frequency, TF over GST control)
